We go through 13 compounds from PubChem BioAssay (NCATS).

Experiment [1] in a line: qHTS profiling of the MIPE4 collection as inhibitors of Plasmodium falciparum (3D7) proliferation (AID 743344).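 Also: scaled between DMSO vehicle wells and 0.29 µM artemisinin as full inhibition.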 As to conditions: P. falciparum 3D7 in erythrocytes, SYBR Green DNA fluorescence, 72 h; at 28.5 µM unless noted. Put shortly:
(§1)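 Erythrocytes infected with P. falciparum (0.3% parasitemia, 2.5% hematocrit) incubated with compounds 72 h at 37 C, 5% CO2. Lysis with saponin/Triton buffer containing SYBR Green I, overnight at room temperature in the dark; DNA fluorescence (485/535 nm) normalised to 0.29 uM artemisinin and DMSO.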
(In general: qHTS replaces the single test concentration by a dilution series.)

Experiment [2] can be described thus: qHTS profiling of the MIPE4 collection as inhibitors of Plasmodium falciparum (DD2) proliferation (AID 743345). As to conditions: P. falciparum Dd2 in erythrocytes, SYBR Green DNA, 72 h; at 28.5 µM unless noted. Summed up: as §1
Experiment [3] can be described thus: qHTS profiling of the MIPE4 collection as inhibitors of Plasmodium falciparum (DD2) proliferation (Rep 2) (AID 743346). As to conditions: P. falciparum Dd2 in erythrocytes, SYBR Green DNA, 72 h; at 28.5 µM unless noted. Put shortly:
as §1

The nature of experiment [4]: qHTS profiling of the MIPE4 collection as inhibitors of Plasmodium falciparum (HB3) proliferation (AID 743347).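 Also: plate controls were DMSO vehicle wells for no effect and artemisinin wells for full effect.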 The conditions noted are these: P. falciparum HB3 in erythrocytes, SYBR Green DNA, 72 h; at 28.5 µM unless noted. Put shortly: as §1
Experiment [5] can be described thus: High-throughput drug toxicity screening in the BPDCN cell line Gen2.2 (AID 1224824).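 Also: cells exposed to compounds for 48 h before reading.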 The conditions noted are these: Gen2.2 BPDCN cells; at 45.8 µM (top of the series) unless noted. Put shortly:
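Gen2.2, 500 cells/well, phenol red-free RPMI/10% FBS/Pen-Strep; 48 h cpd, 37 °C/5% CO2; CTG lum, 15 min RT. Norm: DMSO = 100%, bortezomib 9.2 uM final = 0%.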

A short description of experiment [6]: High-throughput drug toxicity screening in the BPDCN cell line Cal-1 (AID 1224825). The conditions noted are these: Cal-1 BPDCN cell viability, qHTS; at 45.8 µM (top of the series) unless noted. Summed up: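 Cal-1 cells, 500 per well in phenol-red-free RPMI with 10% FBS, exposed to compounds for 48 hours at 37C, 5% CO2. Viability read by CellTiter-Glo luminescence; percent activity normalized to DMSO (100%) and 9.2 uM bortezomib final (0%).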

A short description of experiment [7]: qHTS profiling for inhibitors of Plasmodium falciparum (3D7) proliferation (AID 743322).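 Also: infected erythrocytes exposed to compound for 72 h before lysis; 100% = DMSO vehicle wells and 0% = 0.29 µM artemisinin.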 The conditions noted are these: P. falciparum 3D7 proliferation; at 28.7 µM (top of the series). Put shortly:
as §1

Experiment [8] in a line: qHTS profiling for inhibitors of Plasmodium falciparum (DD2) proliferation (AID 743323). The conditions noted are these: lower = more inhibition; at 28.7 µM (top of the series). Put shortly: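 SYBR Green fluorescence (ex 485, em 535 nm) of lysed cultures gives parasite DNA content; wells normalized to artemisinin (0.29 uM) and DMSO controls. Infected red cells: 0.3% parasitemia, 2.5% hematocrit, 72 h, 37 C.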

In turn, `O=C(O)Cn1nnc(-c2cc(N3CCC(Oc4cc(F)ccc4Br)CC3)no2)n1` had a parasite growth, % of DMSO control in experiment [1] of 86%. The parasite growth remaining, % of DMSO control (lower = more inhibition) in experiment [2] is 127%. Besides, the parasite growth, % of control (lower = inhibition) in experiment [3] was 83.7%. The same compound registered a growth, % of control in experiment [4] of 95.6%. For the same compound, in experiment [5], the cell viability, % of control (lower = more cytotoxic) worked out at 231%. Also, the viability (% of control) in experiment [6] was found to be 114%.
In turn, `CCCCN1CCC(CNC(=O)c2c3n(c4ccccc24)CCCO3)CC1` had a parasite growth, % of DMSO control in experiment [1] of 25.9%. In addition, the cell viability, % of control (lower = more cytotoxic) in experiment [5] worked out at 110%. Besides, the viability (% of control) in experiment [6] was determined as 9.06%.
Consider `COc1ccc(-c2cc3c(C)nc(N)nc3n(C3CCC(OCCO)CC3)c2=O)cn1` (stereo unspecified), for which the parasite growth, % of DMSO control in experiment [1] was 5.2%. Also, in experiment [2], the parasite growth remaining, % of DMSO control (lower = more inhibition) was determined as 7.58%. The parasite growth, % of control (lower = inhibition) in experiment [3] came to 7.09%. Also, the growth, % of control in experiment [4] worked out at 3.04%. Further, in experiment [5], the cell viability, % of control (lower = more cytotoxic) amounted to 9.04%. Moreover, the viability (% of control) in experiment [6] amounted to 3.91%.
Consider `COc1c(OCCCN2CCOCC2)ccc2c3n(c(=NC(=O)c4cnc(N)nc4)nc12)CCN3`, for which, in experiment [1], the parasite growth, % of DMSO control worked out at 7.6% [at 9.64 µM]. For the same compound, the parasite growth remaining, % of DMSO control (lower = more inhibition) in experiment [2] was 12% [at 9.64 µM]. Also, in experiment [3], the parasite growth, % of control (lower = inhibition) was 16.8% [at 9.64 µM]. For the same compound, the growth, % of control in experiment [4] is 3.45% [at 9.64 µM]. In addition, the cell viability, % of control (lower = more cytotoxic) in experiment [5] worked out at 37.7% [at 23.2 µM]. The viability (% of control) in experiment [6] was found to be 69.2% [at 23.2 µM].
In experiment [1], `CC[C@H]1CN2CCc3cc(OC)c(OC)cc3[C@H]2C[C@@H]1C[C@@H]1NCCc2cc(OC)c(OC)cc21` registered a parasite growth, % of DMSO control of 4.96%. Further, in experiment [2], the parasite growth remaining, % of DMSO control (lower = more inhibition) was determined as 6.45%. In addition, in experiment [3], the parasite growth, % of control (lower = inhibition) worked out at 7.29%. Also, in experiment [5], the cell viability, % of control (lower = more cytotoxic) was 8.8%. The viability (% of control) in experiment [6] turned out to be 6.78%.
The corresponding values for `O=C(CCCCCCC(=O)Nc1ccc([C@H]2O[C@@H](CSc3nc(-c4ccccc4)c(-c4ccccc4)o3)C[C@@H](c3ccc(CO)cc3)O2)cc1)NO` are 5.18%, 6.85%, 7.19%, 9.13% and 4.48%.
Regarding `CC1=C(CO)C(=O)O[C@@H]([C@@H](C)[C@H]2CC[C@H]3[C@@H]4C[C@H]5O[C@]56[C@@H](O)C=CC(=O)[C@]6(C)[C@@H]4CC[C@]23C)C1`, the remaining parasite growth % (stronger effect = lower value) in experiment [7] was -1.7%. Also, the activity, percent of control in experiment [8] was -0.497%. Besides, in experiment [3], the parasite growth, % of control (lower = inhibition) was found to be 7.54%. The same compound registered a growth, % of control in experiment [4] of 3.14%. For the same compound, the cell viability, % of control (lower = more cytotoxic) in experiment [5] was found to be 3.38%. The viability (% of control) in experiment [6] is 1.9%.
In experiment [1], `O=C(c1cncc(Br)c1)N1CCC(N2CCCC2)CC1` displayed a parasite growth, % of DMSO control of 102%. The parasite growth remaining, % of DMSO control (lower = more inhibition) in experiment [2] is 105%. In addition, the parasite growth, % of control (lower = inhibition) in experiment [3] came out at 80.8%. The same compound had a growth, % of control in experiment [4] of 96.9%. In addition, the cell viability, % of control (lower = more cytotoxic) in experiment [5] worked out at 144%. Moreover, the viability (% of control) in experiment [6] came to 126%.
With `CNC(=O)c1c(F)cccc1Nc1nc(Nc2cc3c(cc2OC)CCN3C(=O)CN(C)C)nc2[nH]ccc12`, in experiment [1], the parasite growth, % of DMSO control worked out at 3.51%. Besides, the parasite growth remaining, % of DMSO control (lower = more inhibition) in experiment [2] worked out at 6.69%. In experiment [3], the parasite growth, % of control (lower = inhibition) is 6.76%. This compound showed a growth, % of control in experiment [4] of 2.27%. Moreover, the cell viability, % of control (lower = more cytotoxic) in experiment [5] was found to be 5.55%. Further, the viability (% of control) in experiment [6] amounted to 2.8%.
The compound `O=c1c2ccccc2nc2n1CCc1c-2[nH]c2ccccc12` registered a parasite growth, % of DMSO control in experiment [1] of 85.9%. Moreover, in experiment [2], the parasite growth remaining, % of DMSO control (lower = more inhibition) turned out to be 88.1%. In experiment [3], the parasite growth, % of control (lower = inhibition) was determined as 167%. Moreover, in experiment [5], the cell viability, % of control (lower = more cytotoxic) was determined as 35%. For the same compound, in experiment [6], the viability (% of control) was found to be 72.9%.
Compound `Cc1cc(C(=O)N2CCN(c3cccc(Cl)c3)CC2)n(-c2ccccc2)n1` had a parasite growth, % of DMSO control in experiment [1] of 97.2%. Also, in experiment [2], the parasite growth remaining, % of DMSO control (lower = more inhibition) was determined as 107%. In experiment [3], the parasite growth, % of control (lower = inhibition) came to 98.6%. In experiment [4], this compound displayed a growth, % of control of 108%. For the same compound, in experiment [5], the cell viability, % of control (lower = more cytotoxic) came out at 88.4%. In experiment [6], the viability (% of control) stood at 18.2%.
The compound `CCC1=C[C@@H]2CN(C1)Cc1c([nH]c3ccccc13)[C@@](C(=O)OC)(c1cc3c(cc1OC)N(C)[C@@H]1[C@@](O)(C(=O)OC)[C@H](OC(C)=O)[C@]4(CC)C=CCN5CC[C@]31[C@@H]54)C2` yielded a parasite growth, % of DMSO control in experiment [1] of 5.09%. Also, in experiment [2], the parasite growth remaining, % of DMSO control (lower = more inhibition) amounted to 7.41%. Moreover, in experiment [3], the parasite growth, % of control (lower = inhibition) was 20.6%. The growth, % of control in experiment [4] stood at 8.82%. Further, in experiment [5], the cell viability, % of control (lower = more cytotoxic) was found to be 28.9%. Also, the viability (% of control) in experiment [6] turned out to be 14.5%.
In experiment [1], `Cc1c(NC(=O)OC[C@@H]2COCCN2)cn2ncnc(Nc3ccc4c(cnn4Cc4cccc(F)c4)c3)c12` displayed a parasite growth, % of DMSO control of 5.88%. The parasite growth remaining, % of DMSO control (lower = more inhibition) in experiment [2] was 11%. Besides, the parasite growth, % of control (lower = inhibition) in experiment [3] worked out at 24.7%. Further, the cell viability, % of control (lower = more cytotoxic) in experiment [5] came out at 285%. Further, the viability (% of control) in experiment [6] was determined as 13.9%.
